Bioassay records from PubChem BioAssay.
DPM-DC inhibit = blocks S. pneumoniae diphosphomevalonate decarboxylase | purified DPM-DC, PK/LDH coupled NADH fluorescence | calls only at 10 µM | hit rate 0.49% among 65,000 | AID 556;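 active means the 320 compounds with the highest percent inhibition in the single-dose primary screen, excluding strongly autofluorescent ones, cut at about 32% in these data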;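 further: kinetic rate of NADH fluorescence loss reporting ADP formed by the decarboxylase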
Spn PMK inh = S. pneumoniae PMK inhibition; purified PMK, PK/LDH-coupled NADH absorbance 340 nm; inhibition, % at 10 µM; hit rate 0.49% among 65,000;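 active means top-ranked compounds by inhibition in the single 10 µM screen, taking a fixed number of the strongest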
NADH coupling = inhibition of NAD/NADH coupling enzymes, library profiling. coupled PK/LDH NADH assays, four targets. IC50, µM (top dose mostly 10 µM). hit rate 0.02% among 65,000;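 active means single-dose screening hits from any of four coupled enzyme assays that gave an IC50 when retested across doses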;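 further: the DPM-DC format reads NADH fluorescence rather than 340 nm absorbance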
Spn MK inh = inhibitors of Streptococcus pneumoniae mevalonate kinase; purified MK, PK/LDH-coupled NADH absorbance 340 nm; hit rate 0.48% among 65,000; inhibition, % at 10 µM; AID 555;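 active means ranked among the strongest by inhibition in the single 10 µM screen, a fixed top-ranked set picked for dose follow-up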
Large screens that a line does not name were inactive; ! = not confirmed by another sample; [ ] = another dose, or the depositor's remark. In the library only some 1.3% were active in any assay of this set; here they are far more common.

Cn1nnc(NC(=O)COc2ccc(C3CCCCC3)cc2)n1	none
CCOC(=O)c1[nH]c(COC(=O)c2ccccc2NC(=O)c2ccco2)c(C(=O)OCC)c1C	none
COc1ccc2c(c1OC)C(=O)NC(C)=C(C(=O)OC(C)(C)C)C2O (stereo not drawn)	none
CCOC(=O)N1CCN(C(=O)CN(Cc2ccccc2)S(=O)(=O)c2ccc(OC)c(C)c2)CC1	Spn MK inh active
COCCCNC(=O)CN(C1CCCCC1)S(=O)(=O)c1ccc(C)cc1	Spn PMK inh 30.0
OCCN(Cc1ccccc1)Cc1ccccc1F	Spn MK inh 48.0
CN1C(=O)c2cccc(NC(=O)Cc3ccccc3)c2C1=O	none
COc1ccccc1N1CCN(C/C=C/c2ccc(N(C)C)cc2)CC1	none
Cc1ccc(S(=O)(=O)N2CCCC(C(=O)NCc3ccccn3)C2)cc1 (stereo not drawn)	none
CCOC(=O)Cc1csc(SCn2nnc3ccccc3c2=O)n1	none
CC1=NN(c2ccccc2)C(=O)C1	Spn MK inh 53.0
CC(C)CN(CC(C)C)C(=O)C12CCC(C)(C(=O)C1)C2(C)C (stereo not drawn)	none
CCC(Sc1nccn1C)C(=O)Nc1cccc2ccccc12 (stereo not drawn)	Spn PMK inh 41
COc1cccc(Cn2c(=S)[nH]c3ccc(N4CCOCC4)cc3c2=O)c1	DPM-DC inhibit active
Nc1nc(-c2nc3ccccc3[nH]2)cs1	none
Cc1csc(C(C#N)C(=O)c2ccc(S(=O)(=O)N3CCCC3)cc2)n1 (stereo not drawn)	Spn PMK inh 25.0
COCCN(Cc1cc2ccccc2[nH]c1=O)C(=O)c1ccccc1OC	none
O=C(CSc1nc2ccccc2c(=O)n1-c1ccc(Cl)cc1)c1ccco1	none
COCCN1Cc2cccc(C(=O)Nc3ccc(S(=O)(=O)N4CCCCCC4)cc3)c2C1=O	none
O=C(Nc1ccc(-c2noc(COc3ccccc3Cl)n2)cc1)c1ccco1	Spn PMK inh 32
CCOc1ccc(N2C(=O)c3cccnc3C2Nc2ccc(Cl)cc2)cc1 (stereo not drawn)	none
CCOCCCNC(=O)C1CCN(S(=O)(=O)CC)CC1	Spn PMK inh 25
CCOC(=O)CNC(=O)Nc1nnc(-c2ccc(OCC)cc2)o1	Spn PMK inh 28
Cn1cccc1Cc1nnc(SCC(=O)NCc2ccc(F)cc2)n1-c1ccc(F)cc1	Spn MK inh active
Cc1ccc(S(=O)(=O)Nc2ccc3nc(-c4cccn4C)[nH]c3c2)cc1	none
Cc1nc2cc(NC(=O)NCc3ccco3)ccc2n1C	DPM-DC inhibit active
Cc1ccc(NC2c3ncccc3C(=O)N2c2ccccc2C)cc1C (stereo not drawn)	Spn MK inh 83
CCS(=O)(=O)N1CCC(C(=O)NCc2ccco2)CC1	Spn PMK inh 26
OCCN(Cc1ccccc1)Cc1cccc(C(F)(F)F)c1	none
CCOc1ncccc1C(=O)Nc1ccc2c(C)cc(=O)oc2c1	DPM-DC inhibit active
CNS(=O)(=O)c1cccc(C(=O)OC2CCCCC2=O)c1 (stereo not drawn)	Spn PMK inh 28.0
Cc1ccc(-c2cn3c(=S)[nH]nc3s2)cc1	Spn MK inh 99
c1ccc(-c2nc3nonc3c3nc4ccccc4n23)cc1	DPM-DC inhibit active
CC(=O)c1ccc(OCC(C)C)c(CN2CCCCC2)c1	none
Cc1nc2ccc(NC(=O)NCc3ccco3)cc2s1	none
Cc1onc(-c2ccccc2Cl)c1C(=O)OCC(=O)N1CCCc2ccccc21	none
CCOC(=O)/C(C(N)=NCc1ccco1)=C(/O)c1ccccc1	none
O=C(COc1ccc(Cl)cc1Cl)NC(=O)N1CCOCC1	none
CC(C)(C)NC(=O)C(c1ccc(F)cc1)N(Cc1ccco1)C(=O)c1csnn1 (stereo not drawn)	none
Cc1ccc(NC(=O)COc2ccc(/C(N)=N/O)cc2)cc1C	none
S=c1[nH]nc(-c2ccccc2)n1CC1CCCO1 (stereo not drawn)	none
CCN(CC)CCSc1nc(O)c(C(C)C)c(=O)[nH]1	Spn PMK inh 25
CCC(C)(C)NC(=O)C(c1ccccc1F)N(Cc1ccco1)C(=O)c1csnn1 (stereo not drawn)	Spn PMK inh 38
COc1ccc(NC(=O)N(C2CCCCC2)C(C)c2ccco2)c(OC)c1 (stereo not drawn)	Spn PMK inh 26
COc1ccc2c(c1OC)C(=O)OC2C1c2c(cc3c(c2OC)OCO3)CCN1C (stereo not drawn)	Spn PMK inh 26.0!
COc1ccc(CNc2ccc(S(N)(=O)=O)cc2)c(OC)c1OC	none
CCOC(=O)c1[nH]nc(C(=O)c2ccc(Br)cc2)c1O	Spn PMK inh 29
COC(=O)C(NC(=O)c1ccccc1)=C1C=C(C)OC(C)=C1	Spn PMK inh 29
CCOc1ccc(-c2nnc(-c3ccncc3)o2)cc1	DPM-DC inhibit active
CCCCOc1ccc(CN2CCC(O)CC2)cc1	Spn MK inh 41.0
COCCNC(=O)CN1C(=O)CC(C)(C)S(=O)(=O)c2ccccc21	none
COc1ccc(CNc2cc(C)ccc2C)c(OC)c1OC	none
COc1ccccc1/C=C/CN1CCOCC1	Spn MK inh 44.0
C=CCNC(=O)C1CCCN(S(C)(=O)=O)C1 (stereo not drawn)	Spn PMK inh 28.0
CC(=O)c1cccc(NC(=O)Nc2ccc3c(c2)N(C)C(=O)CS3)c1	none
COc1cc(C)c(Br)cc1S(=O)(=O)N1CCCC1	none
COc1ccccc1N1CCN(C(=O)CSc2nnc(NC(=O)c3ccco3)s2)CC1	DPM-DC inhibit active
COCCCNC(=O)C1CCN(S(=O)(=O)N(CC(C)C)CC(C)C)CC1	none
O=C1CN(C(=O)CSc2nncn2-c2ccccc2)c2ccccc2N1	none
CCOCCCNC(=O)C1CCN(S(=O)(=O)N(CC(C)C)CC(C)C)CC1	Spn PMK inh 26
CCOc1ccc(NC2c3ccccc3C(=O)N2Cc2ccco2)cc1 (stereo not drawn)	none
CC(C)C(C(=O)NCC1CCCO1)N(Cc1ccco1)C(=O)CNS(=O)(=O)c1ccc(F)cc1 (stereo not drawn)	Spn PMK inh 27.0
Cc1csc2ncc(C(=O)Nc3ccccc3Cl)c(=O)n12	DPM-DC inhibit active[fluoresces]
N#CC1=C(N)N(c2ccc(Oc3ccccc3)cc2)C(=O)C1	none
CCCC(=O)Nc1cnc(NC(=O)c2cccc(F)c2)cc1C	none
COc1ccc(C)cc1NCc1cccc(OC)c1OC	Spn MK inh 47.0
CC(C)OCCCNC(=O)CN1C(=O)CC(C)(C)S(=O)(=O)c2ccccc21	Spn MK inh 44.0
COCCN(Cc1cc2cc3c(cc2[nH]c1=O)OCO3)C(=O)c1cccs1	DPM-DC inhibit active
CCC(=O)Nc1ccc(NC(=O)c2ccccn2)cn1	Spn MK inh active
CCN1CCN(Cc2ccc(NC(=O)Nc3ccc(SC)cc3)cc2)CC1	none
COc1ccc(NC(=O)N(C2CCCCC2)C(C)c2cccnc2)c(OC)c1 (stereo not drawn)	none
COC(=O)c1ccc(COc2ccc3c4c(c(=O)oc3c2)CCC4)o1	DPM-DC inhibit active
CC(C)(C)CC(=O)Nc1nnc(-c2cccs2)s1	DPM-DC inhibit active
CCNC(=O)CN(C1CCCCC1)S(=O)(=O)c1ccc(F)cc1	none
OCCN(Cc1ccccc1)CC1CCCCC1	Spn MK inh 43.0
